# Test results as given in PubChem BioAssay (NCATS).
# Results filed as inconclusive are left out. Values without a mark were called inactive. Active and inactive are the calls of the source. The call rests on the fitted dose curve; in most records, active means well fitted curve in the direction sought with a large enough effect; inconclusive means small, poorly fitted or top-dose-only effect, or another doubt; inactive means no such curve, though single readings can be large; an effect the other way counts as inactive or inconclusive.
# Assays:
# [1] = Quantitative High-Throughput drug screen in 47 multiple myeloma cell lines against the NCATS MIPE library collection: KMS12PE_JCRB cell viability assay (AID 1918972); further: nearly all actives have a fitted effect of over 30% in size; further: potency means the concentration at half of the fitted maximal effect
# Method in brief: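 Viability readout: CellTiter-Glo luminescence following 5 min room-temperature incubation with reagent. Prior exposure: 48 h, 37C, humidified 5% CO2, 500 cells per well.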
# [2] = Quantitative High-Throughput drug screen in 47 multiple myeloma cell lines against the NCATS MIPE library collection: MMM1_PLB cell viability assay (AID 1918976); further: nearly all actives have a fitted effect of over 35% in size; further: potency means the concentration at half of the fitted maximal effect
# Method in brief: (§1)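 Cells were exposed to library compounds for 48 hours, after which ATP was measured by CellTiter-Glo. Signal was taken as median relative luminescence units.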
# [3] = Quantitative High-Throughput drug screen in 47 multiple myeloma cell lines against the NCATS MIPE library collection: NCIH929_DSMZ cell viability assay (AID 1918978); further: nearly all actives have a fitted effect of over 35% in size; further: potency means the concentration at half of the fitted maximal effect
# Method in brief: as §1
# [4] = Quantitative High-Throughput drug screen in 47 multiple myeloma cell lines against the NCATS MIPE library collection: MM1S_ATCC cell viability assay (AID 1918980); further: nearly all actives have a fitted effect of over 45% in size; further: potency means the concentration at half of the fitted maximal effect
# Method in brief: as §1
# [5] = Quantitative High-Throughput drug screen in 47 multiple myeloma cell lines against the NCATS MIPE library collection: MM1R_ATCC cell viability assay (AID 1918981); further: nearly all actives have a fitted effect of over 35% in size; further: potency means the concentration at half of the fitted maximal effect
# Method in brief: as §1
# [6] = Quantitative High-Throughput drug screen in 47 multiple myeloma cell lines against the NCATS MIPE library collection: LP1_DSMZ cell viability assay (AID 1918982); further: nearly all actives have a fitted effect of over 35% in size; further: potency means the concentration at half of the fitted maximal effect
# Method in brief: as §1
# [7] = Quantitative High-Throughput drug screen in 47 multiple myeloma cell lines against the NCATS MIPE library collection: KMS28PE_JCRB cell viability assay (AID 1918983); further: nearly all actives have a fitted effect of over 35% in size; further: potency means the concentration at half of the fitted maximal effect
# Method in brief: as §1
# [8] = Quantitative High-Throughput drug screen in 47 multiple myeloma cell lines against the NCATS MIPE library collection: L363_DSMZ cell viability assay (AID 1918984); conditions: L363 myeloma viability, CellTiter-Glo ATP luminescence, 48 h; viability (% of control): at 45.8 µM (top of the series); further: nearly all actives have a fitted effect of over 40% in size; further: potency means the concentration at half of the fitted maximal effect
# Method in brief: as §1
# [9] = Quantitative High-Throughput drug screen in 47 multiple myeloma cell lines against the NCATS MIPE library collection: OCIMY5_PLB cell viability assay (AID 1918988); further: potency means the concentration at half of the fitted maximal effect; nearly all actives have a fitted effect of over 65% in size
# Method in brief: as §1
# [10] = Quantitative High-Throughput drug screen in 47 multiple myeloma cell lines against the NCATS MIPE library collection: SKMM1_PLB cell viability assay (AID 1919863); conditions: SKMM1 myeloma viability, CellTiter-Glo ATP, 48 h; viability: stronger effect = lower value; further: nearly all actives have a fitted effect of over 35% in size; further: potency means the concentration at half of the fitted maximal effect
# Method in brief: as §1
# [11] = Quantitative High-Throughput drug screen in 47 multiple myeloma cell lines against the NCATS MIPE library collection: OCIMY1_PLB cell viability assay (AID 1918979); further: nearly all actives have a fitted effect of over 35% in size
# Method in brief: as §1
# [12] = Quantitative High-Throughput drug screen in 47 multiple myeloma cell lines against the NCATS MIPE library collection: U266_ATCC cell viability assay (AID 1919864); further: nearly all actives have a fitted effect of over 35% in size; further: potency means the concentration at half of the fitted maximal effect
# Method in brief: as §1
# [13] = Quantitative High-Throughput drug screen in 47 multiple myeloma cell lines against the NCATS MIPE library collection: XG6_PLB cell viability assay (AID 1919865); further: nearly all actives have a fitted effect of over 40% in size; further: potency means the concentration at half of the fitted maximal effect
# Method in brief: as §1
# [14] = Quantitative High-Throughput drug screen in 47 multiple myeloma cell lines against the NCATS MIPE library collection: KMS34_JCRB cell viability assay (AID 1918985); further: nearly all actives have a fitted effect of over 40% in size; further: potency means the concentration at half of the fitted maximal effect
# Method in brief: as §1
# [15] = Quantitative High-Throughput drug screen in 47 multiple myeloma cell lines against the NCATS MIPE library collection: OPM1_PLB cell viability assay (AID 1918989); further: nearly all actives have a fitted effect of over 40% in size; further: potency means the concentration at half of the fitted maximal effect
# Method in brief: as §1
# [16] = Quantitative High-Throughput drug screen in 47 multiple myeloma cell lines against the NCATS MIPE library collection: OCIMY7_PLB cell viability assay (AID 1918987); conditions: OCI-MY7 myeloma viability, CellTiter-Glo ATP, 48 h; viability (% of DMSO): at 45.8 µM (top of the series); further: potency means the concentration at half of the fitted maximal effect; nearly all actives have a fitted effect of over 65% in size
# Method in brief: as §1
# [17] = Quantitative High-Throughput drug screen in 47 multiple myeloma cell lines against the NCATS MIPE library collection: KMS20_JCRB cell viability assay (AID 1918973); further: nearly all actives have a fitted effect of over 45% in size; further: potency means the concentration at half of the fitted maximal effect
# Method in brief: (§2)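 CellTiter-Glo ATP luminescence gave viability after 48 h compound treatment at 37C of 500 multiple myeloma cells per well. Normalisation used DMSO-only wells as 100% and media-only wells as 0% viability; primary qHTS of approved and investigational drugs.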
# [18] = Quantitative High-Throughput drug screen in 47 multiple myeloma cell lines against the NCATS MIPE library collection: KMS21BM_JCRB cell viability assay (AID 1918974); conditions: ATP luminescence, 48 h; viability: at 45.8 µM (top of the series); further: potency means the concentration at half of the fitted maximal effect
# Method in brief: as §2
# [19] = Quantitative High-Throughput drug screen in 47 multiple myeloma cell lines against the NCATS MIPE library collection: KMS26_JCRB cell viability assay (AID 1918975); further: nearly all actives have a fitted effect of over 45% in size; further: potency means the concentration at half of the fitted maximal effect
# Method in brief: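 Steps: seed 500 cells per well; pin-transfer MIPE 4.0 library; incubate 48 h at 37C, 5% CO2, humidified; add CellTiter-Glo, 5 min room temperature; read luminescence.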
# [20] = Quantitative High-Throughput drug screen in 47 multiple myeloma cell lines against the NCATS MIPE library collection: MOLP8_DSMZ cell viability assay (AID 1918977); further: potency means the concentration at half of the fitted maximal effect; nearly all actives have a fitted effect of over 45% in size
# Method in brief: as §1
structure (smiles),measurement,setting,value
CCCCOCCOc1nc(-c2ccc(C(=O)O)c(F)c2)sc1C,Potency,[1],inactive
same,Potency,[2],inactive
same,Potency,[3],inactive
same,Potency,[4],13.2 µM (active)
same,Potency,[5],inactive
same,Potency,[6],inactive
same,Potency,[7],inactive
same,Potency,[8],inactive
same,Potency,[9],14.8 µM (active)
same,viability,[10],118%
NC(=O)c1nnn(Cc2cc(Cl)c(C(=O)c3ccc(Cl)cc3)c(Cl)c2)c1N,Potency,[1],6.62 µM (active)
same,Potency,[2],20.9 µM (active)
same,Potency,[11],inactive
same,Potency,[4],18.7 µM (active)
same,Potency,[5],18.7 µM (active)
same,Potency,[8],inactive
same,Potency,[9],26.4 µM (active)
same,Potency,[12],16.6 µM (active)
same,Potency,[13],18.7 µM (active)
CC(C)(OCc1nn(Cc2ccccc2)c2ccccc12)C(=O)O,Potency,[1],inactive
same,Potency,[2],inactive
same,Potency,[11],inactive
same,Potency,[4],13.2 µM (active)
same,Potency,[14],inactive
same,Potency,[15],inactive
Fc1ccc(C(c2ccc(F)cc2)N2CCN(CC=Cc3ccccc3)CC2)cc1,Potency,[1],inactive
same,Potency,[3],18.7 µM (active)
same,Potency,[6],16.6 µM (active)
same,Potency,[7],inactive
same,Potency,[8],inactive
same,Potency,[14],inactive
same,Potency,[16],13.2 µM (active)
same,Potency,[9],14.8 µM (active)
same,Potency,[15],inactive
same,viability,[10],107%
same,Potency,[13],7.43 µM (active)
CN(CC=CC#CC(C)(C)C)Cc1cccc2ccccc12,Potency,[1],inactive
same,Potency,[3],inactive
same,Potency,[4],inactive
same,Potency,[7],inactive
same,Potency,[14],inactive
CC1(C)OC2CC3C4CC(F)C5=CC(=O)C=CC5(C)C4C(O)CC3(C)[C@]2(C(=O)CO)O1 (some centres undefined),Potency,[17],inactive
same,Potency,[18],0.0083 µM (active)
same,Potency,[19],inactive
same,Potency,[2],inactive
same,Potency,[11],inactive
same,Potency,[4],0.0166 µM (active)
same,Potency,[5],inactive
same,Potency,[6],0.0023 µM (active)
same,Potency,[7],inactive
same,Potency,[8],0.132 µM (active)
same,Potency,[14],0.0209 µM (active)
same,Potency,[15],inactive
same,viability,[10],131%
same,Potency,[12],inactive
C[C@@]1(c2cc(-c3cncnc3)c(F)cc2F)CCSC(N)=N1,Potency,[17],9.35 µM (active)
same,Potency,[19],inactive
same,Potency,[11],inactive
same,Potency,[5],inactive
same,Potency,[6],inactive
same,Potency,[8],1.48 µM (active)
same,Potency,[14],inactive
same,Potency,[12],inactive
O=C(O)C1=CC(O)C(O)[C@H](O)C1 (some centres undefined),Potency,[1],inactive
same,Potency,[11],inactive
same,Potency,[4],inactive
same,Potency,[5],inactive
same,Potency,[6],inactive
same,Potency,[7],inactive
same,Potency,[14],inactive
same,Potency,[15],inactive
same,viability,[10],118%
same,Potency,[12],inactive
same,Potency,[13],inactive
NC(N)=Nc1nc(CSCCC(N)=NS(N)(=O)=O)cs1,Potency,[1],inactive
same,Potency,[4],9.35 µM (active)
same,Potency,[5],23.5 µM (active)
same,Potency,[6],inactive
same,Potency,[7],inactive
same,Potency,[14],inactive
same,Potency,[16],10.5 µM (active)
same,Potency,[9],29.6 µM (active)
same,Potency,[15],16.6 µM (active)
same,Potency,[12],20.9 µM (active)
same,Potency,[13],6.62 µM (active)
COc1ccc(-c2ccc3ncc4c(c3c2)n(-c2ccc(N3CCNCC3)c(C(F)(F)F)c2)c(=O)n4C)cn1,Potency,[17],0.0066 µM (active)
same,Potency,[19],0.0083 µM (active)
same,Potency,[2],0.0074 µM (active)
same,Potency,[7],0.0066 µM (active)
same,Potency,[16],0.0059 µM (active)
same,Potency,[9],0.0469 µM (active)
same,Potency,[15],inactive
same,Potency,[10],0.526 µM (active)
CNC(=O)[C@H](Cc1ccccc1)NC(=O)[C@H](CC(C)C)[C@H](CSc1cccs1)C(=O)NO,Potency,[17],inactive
same,Potency,[19],inactive
same,Potency,[3],9.35 µM (active)
same,Potency,[4],26.4 µM (active)
same,Potency,[7],6.62 µM (active)
same,Potency,[16],14.8 µM (active)
same,Potency,[15],inactive
same,viability,[10],98.7%
same,Potency,[13],7.43 µM (active)
COc1c(C)cnc(Cn2cnc3c(Cl)nc(N)nc32)c1C,Potency,[17],0.209 µM (active)
same,Potency,[2],0.935 µM (active)
same,Potency,[20],0.0935 µM (active)
same,Potency,[3],0.187 µM (active)
same,Potency,[4],0.332 µM (active)
same,Potency,[5],0.235 µM (active)
same,Potency,[7],0.235 µM (active)
same,Potency,[8],0.0372 µM (active)
same,Potency,[14],0.105 µM (active)
same,Potency,[16],0.0418 µM (active)
same,Potency,[9],0.0935 µM (active)
same,Potency,[15],0.148 µM (active)
same,Potency,[12],0.166 µM (active)
same,Potency,[13],0.264 µM (active)
Cc1ccc2c(c1)C(=O)[C@]1(O)CCN(c3ccccc3)C1=N2,Potency,[17],2.96 µM (active)
same,Potency,[2],inactive
same,Potency,[3],inactive
same,Potency,[8],inactive
same,Potency,[14],1.48 µM (active)
same,Potency,[15],inactive
same,Potency,[13],inactive
NC[C@H]1O[C@H](O[C@@H]2[C@@H](O)[C@@H](O[C@H]3O[C@H](CO)[C@@H](O)[C@H](N)[C@@H]3O)[C@H](N)C[C@@H]2N)[C@H](O)[C@@H](O)[C@H]1O,Potency,[1],inactive
same,Potency,[3],inactive
same,Potency,[11],inactive
same,Potency,[5],inactive
same,Potency,[6],inactive
same,Potency,[7],inactive
same,Potency,[8],inactive
same,Potency,[14],inactive
same,Potency,[15],inactive
same,viability,[10],120%
same,Potency,[13],inactive
COc1ccc2nc3cc(Cl)ccc3c(Nc3cc(CN4CCCC4)c(O)c(CN4CCCC4)c3)c2n1,Potency,[17],20.9 µM (active)
same,Potency,[19],16.6 µM (active)
same,Potency,[2],14.8 µM (active)
same,Potency,[20],16.6 µM (active)
same,Potency,[3],18.7 µM (active)
same,Potency,[4],20.9 µM (active)
same,Potency,[6],20.9 µM (active)
same,Potency,[8],16.6 µM (active)
same,Potency,[9],18.7 µM (active)
same,Potency,[10],14.8 µM (active)
same,Potency,[12],23.5 µM (active)
same,Potency,[13],14.8 µM (active)
Cn1c(=O)c(Oc2ccc(F)cc2F)cc2cnc(NC3CCOCC3)nc21,Potency,[17],inactive
same,Potency,[2],1.87 µM (active)
same,Potency,[3],inactive
same,Potency,[5],7.43 µM (active)
same,Potency,[7],inactive
same,Potency,[14],1.32 µM (active)
same,Potency,[9],18.7 µM (active)
same,Potency,[12],inactive
